# Publication PMC7862700, “An all-to-all approach to the identification of sequence-specific readers for epigenetic DNA modifications on cytosine”
# Columns and labels:
# Experiment in all cases: DAPPL (digital affinity profiling via proximity ligation, sequencing); 10 mM Tris-HCl pH 7.5, 50 mM NaCl, 1 mM DTT, 4% glycerol, room temperature, 30 min; GST-TFs on glutathione beads, 16-mer random dsDNA library, 0.1% formaldehyde crosslink after washing; high values mean tight binding
# Conditions in all cases: protein: recombinant; tags: N-terminal GST; dsDNA, one strand shown
# [1] = target: ETV1 (Homo sapiens, UniProt P50549 1-477)
# Procedure, shortened: (§1)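 The binding signal reported is, for every hexamer, its read frequency for a factor over its read frequency for the tag-only sample. Reads came from pools of yeast-expressed, GST-fused human transcription factors on glutathione beads, barcoded with DNA and mixed with that sample, which were incubated with 200 nmole of a random double-stranded 16-mer DNA library in Tris/NaCl/DTT/glycerol buffer at room temperature for 30 min. After washing, the pools were crosslinked with 0.1% formaldehyde, proximity-ligated with BsaI/T4 ligase for 1 h at 37 °C, PCR-amplified and sequenced on an Illumina NextSeq500.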
# [2] = target: T1, ERF (Homo sapiens, UniProt P50548 1-548)
# T1 sequence: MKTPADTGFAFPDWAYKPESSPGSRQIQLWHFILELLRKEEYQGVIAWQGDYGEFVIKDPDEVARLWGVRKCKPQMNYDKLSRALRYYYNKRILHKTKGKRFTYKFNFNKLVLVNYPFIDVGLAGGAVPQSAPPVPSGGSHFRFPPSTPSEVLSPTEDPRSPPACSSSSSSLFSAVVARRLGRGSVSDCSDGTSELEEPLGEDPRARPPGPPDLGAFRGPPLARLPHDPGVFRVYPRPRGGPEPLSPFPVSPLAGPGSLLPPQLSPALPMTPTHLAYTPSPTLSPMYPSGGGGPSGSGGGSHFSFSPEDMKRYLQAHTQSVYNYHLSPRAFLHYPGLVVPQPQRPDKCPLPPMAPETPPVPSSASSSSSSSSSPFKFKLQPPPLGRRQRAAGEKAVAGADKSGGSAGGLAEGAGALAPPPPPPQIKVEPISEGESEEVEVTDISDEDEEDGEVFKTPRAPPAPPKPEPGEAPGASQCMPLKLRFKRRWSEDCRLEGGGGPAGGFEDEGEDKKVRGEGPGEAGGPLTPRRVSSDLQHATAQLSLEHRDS
# Procedure, shortened: as §1
# [3] = target: T2, ETV3L (Homo sapiens, UniProt Q6ZN32 1-361)
# T2 sequence: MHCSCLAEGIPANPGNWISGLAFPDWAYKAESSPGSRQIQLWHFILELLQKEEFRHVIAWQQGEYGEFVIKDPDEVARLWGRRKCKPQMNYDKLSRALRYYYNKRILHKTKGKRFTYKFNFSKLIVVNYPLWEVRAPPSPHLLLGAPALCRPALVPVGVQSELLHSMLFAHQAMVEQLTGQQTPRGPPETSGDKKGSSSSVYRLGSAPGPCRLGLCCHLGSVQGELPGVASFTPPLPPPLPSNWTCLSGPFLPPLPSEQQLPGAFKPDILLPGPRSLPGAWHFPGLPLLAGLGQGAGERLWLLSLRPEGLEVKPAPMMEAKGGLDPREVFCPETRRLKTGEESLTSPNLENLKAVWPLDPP
# Procedure, shortened: as §1
# [4] = target: T3, ETS2 (Homo sapiens, UniProt P15036 1-469)
# T3 sequence: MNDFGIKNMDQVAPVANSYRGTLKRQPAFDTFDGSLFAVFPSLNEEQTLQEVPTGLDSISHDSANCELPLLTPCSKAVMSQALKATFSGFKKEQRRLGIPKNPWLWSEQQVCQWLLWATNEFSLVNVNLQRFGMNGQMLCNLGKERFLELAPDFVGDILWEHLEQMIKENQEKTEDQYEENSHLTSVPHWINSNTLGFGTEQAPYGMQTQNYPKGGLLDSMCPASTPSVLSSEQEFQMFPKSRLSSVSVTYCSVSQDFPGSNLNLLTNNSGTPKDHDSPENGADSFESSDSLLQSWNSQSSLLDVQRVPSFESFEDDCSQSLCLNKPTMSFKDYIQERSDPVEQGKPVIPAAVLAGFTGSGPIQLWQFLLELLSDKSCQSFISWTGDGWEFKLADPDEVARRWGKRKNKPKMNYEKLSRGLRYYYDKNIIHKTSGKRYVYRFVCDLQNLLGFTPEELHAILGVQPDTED
# Procedure, shortened: as §1
# [5] = target: T4, SPDEF (Homo sapiens, UniProt O95238 1-335)
# T4 sequence: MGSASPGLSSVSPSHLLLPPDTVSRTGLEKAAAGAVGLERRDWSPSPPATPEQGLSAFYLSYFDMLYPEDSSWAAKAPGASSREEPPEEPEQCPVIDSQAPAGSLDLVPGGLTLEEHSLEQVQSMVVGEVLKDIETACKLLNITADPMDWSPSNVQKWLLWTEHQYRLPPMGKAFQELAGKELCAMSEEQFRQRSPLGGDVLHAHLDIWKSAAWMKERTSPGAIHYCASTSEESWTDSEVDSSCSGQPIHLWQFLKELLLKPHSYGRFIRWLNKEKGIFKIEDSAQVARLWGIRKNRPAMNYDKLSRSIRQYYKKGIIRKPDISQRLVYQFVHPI
# Procedure, shortened: as §1
# [6] = target: T5, ETV7 (Homo sapiens, UniProt Q9Y603 1-341)
# T5 sequence: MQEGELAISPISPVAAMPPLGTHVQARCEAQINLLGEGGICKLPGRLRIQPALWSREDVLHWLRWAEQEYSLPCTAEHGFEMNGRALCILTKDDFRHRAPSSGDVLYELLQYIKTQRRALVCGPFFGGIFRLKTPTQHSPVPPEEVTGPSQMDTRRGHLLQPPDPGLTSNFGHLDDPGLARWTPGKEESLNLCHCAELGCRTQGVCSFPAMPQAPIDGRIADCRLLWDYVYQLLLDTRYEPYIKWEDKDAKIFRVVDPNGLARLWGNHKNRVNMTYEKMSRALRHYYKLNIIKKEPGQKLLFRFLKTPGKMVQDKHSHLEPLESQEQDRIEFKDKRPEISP
# Procedure, shortened: as §1
# [7] = target: T6, ELF5 (Homo sapiens, UniProt Q9UKW6-2 1-255)
# T6 sequence: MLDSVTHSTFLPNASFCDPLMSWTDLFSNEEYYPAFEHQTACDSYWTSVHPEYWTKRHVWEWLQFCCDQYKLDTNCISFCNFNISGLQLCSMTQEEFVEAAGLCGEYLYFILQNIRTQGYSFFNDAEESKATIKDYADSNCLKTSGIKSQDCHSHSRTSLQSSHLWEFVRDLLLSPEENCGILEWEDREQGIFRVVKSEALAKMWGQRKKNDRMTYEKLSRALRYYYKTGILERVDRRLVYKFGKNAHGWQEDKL
# Procedure, shortened: as §1
# [8] = target: T7, ETV3 (Homo sapiens, UniProt P41162-2 1-143)
# T7 sequence: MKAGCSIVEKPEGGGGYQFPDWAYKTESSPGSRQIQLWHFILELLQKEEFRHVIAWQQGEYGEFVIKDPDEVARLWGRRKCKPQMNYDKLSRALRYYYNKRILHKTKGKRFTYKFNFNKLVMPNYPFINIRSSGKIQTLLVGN
# Procedure, shortened: as §1
# [9] = target: ETV6 (Homo sapiens, UniProt P41212 1-452)
# Procedure, shortened: as §1
# Chain of ETV6 (P41212 whole entry): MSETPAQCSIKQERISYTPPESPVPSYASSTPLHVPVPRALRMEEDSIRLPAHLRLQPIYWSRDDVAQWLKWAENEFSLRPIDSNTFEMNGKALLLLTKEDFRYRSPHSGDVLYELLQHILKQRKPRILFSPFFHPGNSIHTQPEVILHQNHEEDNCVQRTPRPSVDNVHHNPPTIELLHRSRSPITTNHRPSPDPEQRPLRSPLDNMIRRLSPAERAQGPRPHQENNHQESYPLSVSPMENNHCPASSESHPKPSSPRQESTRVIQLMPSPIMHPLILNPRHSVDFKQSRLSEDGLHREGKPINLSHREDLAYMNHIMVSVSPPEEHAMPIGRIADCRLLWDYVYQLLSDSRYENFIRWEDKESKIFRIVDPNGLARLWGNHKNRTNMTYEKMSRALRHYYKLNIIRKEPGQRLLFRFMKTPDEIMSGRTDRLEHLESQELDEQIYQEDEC
# Chain of ETV1 (P50549 whole entry, the tested form may be a part): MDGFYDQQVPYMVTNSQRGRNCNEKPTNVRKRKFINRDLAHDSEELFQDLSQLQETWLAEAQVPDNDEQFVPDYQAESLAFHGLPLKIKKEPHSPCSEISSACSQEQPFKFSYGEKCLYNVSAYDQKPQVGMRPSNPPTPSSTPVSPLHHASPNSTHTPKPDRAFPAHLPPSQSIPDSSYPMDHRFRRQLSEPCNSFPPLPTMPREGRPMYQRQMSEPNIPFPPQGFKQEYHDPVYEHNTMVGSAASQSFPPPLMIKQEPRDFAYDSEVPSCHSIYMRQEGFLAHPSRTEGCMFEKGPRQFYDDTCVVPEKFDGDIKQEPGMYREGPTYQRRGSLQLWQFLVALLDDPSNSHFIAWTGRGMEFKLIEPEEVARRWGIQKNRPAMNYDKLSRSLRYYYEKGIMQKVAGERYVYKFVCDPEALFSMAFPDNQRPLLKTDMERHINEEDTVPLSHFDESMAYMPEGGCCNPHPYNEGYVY
sequence,measurement,setting,value
TTTGGG,binding signal,[1],"1.43 fold enrichment (6-mer frequency, TF over GST control)"
same,binding signal,[2],"1.39 fold enrichment (6-mer frequency, TF over GST control)"
same,binding signal,[3],"1.46 fold enrichment (6-mer frequency, TF over GST control)"
same,binding signal,[4],"1.3 fold enrichment (6-mer frequency, TF over GST control)"
same,binding signal,[5],"1.25 fold enrichment (6-mer frequency, TF over GST control)"
same,binding signal,[6],"1.29 fold enrichment (6-mer frequency, TF over GST control)"
same,binding signal,[7],"1.26 fold enrichment (6-mer frequency, TF over GST control)"
same,binding signal,[8],"1.32 fold enrichment (6-mer frequency, TF over GST control)"
same,binding signal,[9],"1.3 fold enrichment (6-mer frequency, TF over GST control)"
